Laboratory results as given in PubChem BioAssay (NCATS).
Values without a mark were called inactive. Inconclusive results are not listed. Entries that show only a call come without a potency. The source made the active and inactive calls. Unless noted, the call rests on the fitted dose curve; in most records, active means well fitted curve in the direction sought with a large enough effect; inconclusive means small, poorly fitted or top-dose-only effect, or another doubt; inactive means no such curve, though single readings can be large; an effect the other way counts as inactive or inconclusive.

Tests used:
[1] = Validation of Assay for Modulators of Lamin A Splicing (AID 1459; active means well fitted curve in the direction sought with a large enough effect in the signal ratio; the % refers to the signal ratio;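 further: cells exposed to compound for two days before reading; ratio rise marks activators and ratio drop marks inhibitors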)
Method in brief: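 S3 HeLa stably expressing lamin A-EGFP splicing minigene and DsRed2, 600 cells/well in Opti-MEM with 2% FBS, treated 48 h at 37C; laser-scanning cytometry gives GFP/RFP total intensity ratio; ancitabine positive control, 0.5% DMSO vehicle.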

[2] = biological target: DNA repair nuclease/redox regulator APEX1 (Homo sapiens) (UniProt P27695); experiment: qHTS Validation Assay for Inhibitors of the Human Apurinic/apyrimidinic Endonuclease 1 (APE1) (AID 1705;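 further: TAMRA fluorescence gain over two minutes as APE1 cuts a quenched THF abasic duplex; series mostly up to about 57 µM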)
Method in brief: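 Fluorogenic double-stranded THF abasic-site substrate (5'-TAMRA/3'-BHQ-2), 50 nM final. Enzyme preincubated with compound 15 min at room temperature, then substrate added. Kinetic fluorescence (ex 525/em 598 nm) read three times at 60 s intervals; activity taken as third-minus-first read difference.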

[3] = Counterscreen for APE1 Inhibitors: Fluorescent Dye Displacement Validation Assay (AID 1707)
Method in brief: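 Thiazole Orange displacement from dsDNA: 250 nM ThO with 50 nM TAMRA-labelled abasic-site (tetrahydrofuran) duplex in 50 mM Tris-HCl pH7.5, 50mM NaCl, 2 mM MgCl2, 0.01% Tween-20. Loss of endpoint fluorescence (ex 480 nm, em 540 nm) flags DNA binders.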

[4] = biological target: Endonuclease 4 (Escherichia coli (strain K12)) (UniProt P0A6C1); experiment: Counterscreen for APE1 Inhibitors: qHTS Validation Assay for Inhibitors of Endonuclease IV (AID 1708)
Method in brief: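 E. coli EndoIV at 2 nM final, preincubated 15 min at room temperature with compound, then 50 nM TAMRA/BHQ-2 THF abasic-site duplex added. Buffer: 50 mM Tris-HCl pH 7.5, 50 mM NaCl, 2 mM MgCl2, 1 mM DTT, 0.01% Tween-20. Kinetic fluorescence increase, third minus first read.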

[5] = qHTS for differential inhibitors of proliferation of Plasmodium falciparum line 7G8 (AID 1815);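 further: potency means the concentration at half of the fitted maximal effect; parasite growth measured after three days of incubation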
[6] = qHTS for differential inhibitors of proliferation of Plasmodium falciparum line GB4 (AID 1816); conditions: Potency: Plasmodium falciparum GB4 proliferation inhibition;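 further: potency means the concentration at half of the fitted maximal effect; parasite growth measured after 72 h incubation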
[7] = qHTS for differential inhibitors of proliferation of Plasmodium falciparum line D10 (AID 1877);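 further: potency means the concentration at half of the fitted maximal effect; parasites grown with compound for 72 h before DNA staining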
[8] = qHTS for differential inhibitors of proliferation of Plasmodium falciparum line W2 (AID 1883); conditions: Potency: Plasmodium falciparum W2 proliferation inhibition;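 further: potency means the concentration at half of the fitted maximal effect; parasites grown with compound for 72 h before lysis and staining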
[9] = qHTS for differential inhibitors of proliferation of Plasmodium falciparum line HB3 (AID 1886); conditions: Potency: Plasmodium falciparum HB3 proliferation inhibition;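 further: potency means the concentration at half of the fitted maximal effect; parasites grown with compound for 72 h before SYBR Green readout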
[10] = biological target: ATP-dependent DNA helicase Q1 (Homo sapiens) (UniProt P46063); experiment: qHTS Validation Assay for Inhibitors of RecQ-Like Dna Helicase 1 (RECQ1) (AID 2353)
Method in brief: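 50 nM RECQ1T1 preincubated 15 min with compound in Tris pH 8.0 buffer with MgCl2, DTT, Tween-20 and 2.5 ug/ml poly(dI-dC); started with 200 nM TAMRA/BHQ-2 forked duplex and 2 mM ATP. Unwinding read as fluorescence (525/598 nm), two reads 2 h apart.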

[11] = Quantitative high throughput screen for delayed death inhibitors of the malarial parasite plastid, 96 hour incubation (AID 488745); further: series mostly up to about 29 µM; nearly all actives have a fitted effect of over 70% in size
Method in brief: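 Luciferase-expressing P. falciparum in erythrocytes (2% hematocrit, 0.1% parasitemia) incubated with compound for 96 h at 37 C, 5% CO2, in RPMI 1640 with 0.5% Albumax. Growth inhibition read as decreased luminescence.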

[12] = Quantitative high throughput screen for delayed death inhibitors of the malarial parasite plastid, 48 hour incubation (AID 488752); further: nearly all actives have a fitted effect of over 65% in size
Method in brief: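 Erythrocytes infected with firefly luciferase-expressing P. falciparum (2% hematocrit, 0.1% parasitemia) cultured with compound for 48 h at 37 C, 5% CO2, in RPMI 1640/0.5% Albumax. Growth inhibition read as loss of luminescence.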

[13] = biological target: M-phase phosphoprotein 8 (Homo sapiens) (UniProt Q99549); experiment: qHTS Validation Assay for Inhibitors for MPP8 Chromodomain Interactions with Methylated Histone Tails (AID 488949); further: top concentration of the series differs between compounds; nearly all actives have a fitted effect of over 55% in size
Method in brief: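 MPP8 (50 nM) was pre-bound to 50 nM biotinylated H3(1-18)K9me3 peptide in PBS pH 7.4 with 0.01% Tween-20. Compounds were then added for 30 min at room temperature, and complex disruption was read by AlphaScreen with streptavidin donor and nickel-chelate acceptor beads.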

[14] = biological target: Transient receptor potential cation channel subfamily V member 1 (Homo sapiens) (UniProt Q8NER1); experiment: HTS Assay for Compounds that Act as Enhancers of the Vanilloid Receptor 1 (AID 488979)
Method in brief: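 TRPV1 cells loaded with Fluo-8 calcium dye; compound added and Ca2+ signal (ex 480/em 520 nm) followed 3 min, then capsaicin at EC20 added and read 2 more min to detect enhancement.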

[15] = Validation screen for small molecules that induce DNA re-replication in SW480 colon adenocarcinoma cells (AID 504364)
Method in brief: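 SW480 cells (250/well) exposed 48 h at 37 C, 5% CO2, then Hoechst-stained 40 min. Nuclear DNA content imaged by fluorescence scanning (405 nm excitation, 500-530 nm emission); re-replication scored as increased nuclei with elevated intensity.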

[16] = biological target: Voltage-gated inwardly rectifying potassium channel KCNH2 (Homo sapiens) (UniProt Q12809); experiment: qHTS Assay for Small Molecule Inhibitors of the Human hERG Channel Activity (AID 588834);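 further: top concentration of the series differs between compounds; lower thallium flux fluorescence means stronger hERG block; nearly all actives have a fitted effect of over 50% in size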
Method in brief: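 U2OS cells BacMam-transduced with hERG, 2000 cells/well, compound ~10 min at 37 °C before stimulation buffer. FluxOR thallium flux fluorescence read kinetically on FDSS; decrease indicates block; AC50 from Hill fits.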

[17] = tested on: Zika virus NS2B-NS3 protease; experiment: Primary screen GU AMC qHTS for Zika virus inhibitors (AID 1347154); further: nearly all actives have a fitted effect of over 70% in size
Method in brief: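 Unlinked Zika NS2B hydrophilic domain–NS3 protease complex at 25 nM in 10 mM Tris-HCl pH 8.0, 0.01% Tween 20, with an AMC peptide substrate. Fluorescence change (340/450 nm) over 15 min at room temperature, normalized to controls, fitted to 4-parameter Hill.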

DNA repair nuclease/redox regulator APEX1 (Homo sapiens), sequence (P27695 whole entry, looked up): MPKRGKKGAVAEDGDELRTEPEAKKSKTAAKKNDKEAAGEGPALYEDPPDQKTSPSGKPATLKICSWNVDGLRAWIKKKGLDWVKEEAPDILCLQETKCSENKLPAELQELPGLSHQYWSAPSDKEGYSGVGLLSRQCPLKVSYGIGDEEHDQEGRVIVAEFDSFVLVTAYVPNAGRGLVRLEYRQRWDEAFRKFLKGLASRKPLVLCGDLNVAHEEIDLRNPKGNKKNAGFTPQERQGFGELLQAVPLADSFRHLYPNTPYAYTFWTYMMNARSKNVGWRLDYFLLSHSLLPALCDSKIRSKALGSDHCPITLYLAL
M-phase phosphoprotein 8 (Homo sapiens), sequence (Q99549 whole entry, looked up): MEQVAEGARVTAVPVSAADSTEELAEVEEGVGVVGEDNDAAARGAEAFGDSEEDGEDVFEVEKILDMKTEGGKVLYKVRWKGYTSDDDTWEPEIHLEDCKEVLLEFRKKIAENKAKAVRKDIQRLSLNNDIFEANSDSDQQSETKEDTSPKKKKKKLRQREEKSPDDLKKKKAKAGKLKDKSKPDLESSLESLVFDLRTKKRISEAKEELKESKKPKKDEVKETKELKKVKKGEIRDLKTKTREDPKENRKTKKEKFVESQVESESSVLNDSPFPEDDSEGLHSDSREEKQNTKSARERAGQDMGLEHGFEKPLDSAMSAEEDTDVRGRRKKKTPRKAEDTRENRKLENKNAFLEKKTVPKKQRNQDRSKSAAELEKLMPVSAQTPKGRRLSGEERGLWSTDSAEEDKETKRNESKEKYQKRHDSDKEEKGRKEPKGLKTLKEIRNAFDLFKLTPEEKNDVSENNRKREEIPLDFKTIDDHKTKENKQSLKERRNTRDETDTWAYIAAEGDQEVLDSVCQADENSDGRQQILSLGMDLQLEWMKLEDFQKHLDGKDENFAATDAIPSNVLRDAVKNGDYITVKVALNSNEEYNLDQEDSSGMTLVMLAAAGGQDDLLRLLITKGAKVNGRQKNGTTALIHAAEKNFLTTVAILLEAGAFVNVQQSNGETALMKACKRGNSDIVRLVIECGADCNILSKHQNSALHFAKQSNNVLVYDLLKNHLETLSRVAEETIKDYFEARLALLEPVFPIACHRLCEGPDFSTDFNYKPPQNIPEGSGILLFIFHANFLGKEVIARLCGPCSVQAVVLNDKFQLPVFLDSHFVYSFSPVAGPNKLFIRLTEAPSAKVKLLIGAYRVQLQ
ATP-dependent DNA helicase Q1 (Homo sapiens), sequence (P46063 whole entry, looked up): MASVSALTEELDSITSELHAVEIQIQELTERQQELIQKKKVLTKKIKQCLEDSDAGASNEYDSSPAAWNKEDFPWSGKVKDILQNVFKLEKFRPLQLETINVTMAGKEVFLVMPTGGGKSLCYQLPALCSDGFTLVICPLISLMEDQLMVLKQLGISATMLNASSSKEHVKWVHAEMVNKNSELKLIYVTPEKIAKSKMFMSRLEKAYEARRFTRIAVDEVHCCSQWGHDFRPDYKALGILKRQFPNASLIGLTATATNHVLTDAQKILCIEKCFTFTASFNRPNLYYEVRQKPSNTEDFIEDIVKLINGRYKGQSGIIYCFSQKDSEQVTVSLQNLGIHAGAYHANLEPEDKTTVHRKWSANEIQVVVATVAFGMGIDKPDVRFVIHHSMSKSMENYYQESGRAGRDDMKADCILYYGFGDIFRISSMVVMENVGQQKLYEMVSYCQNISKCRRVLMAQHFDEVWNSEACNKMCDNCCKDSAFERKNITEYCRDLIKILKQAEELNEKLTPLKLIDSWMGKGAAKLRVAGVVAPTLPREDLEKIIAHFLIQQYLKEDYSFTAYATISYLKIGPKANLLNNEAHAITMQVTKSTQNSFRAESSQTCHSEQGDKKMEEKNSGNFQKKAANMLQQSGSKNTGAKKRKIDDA
Voltage-gated inwardly rectifying potassium channel KCNH2 (Homo sapiens), sequence (Q12809 whole entry, looked up): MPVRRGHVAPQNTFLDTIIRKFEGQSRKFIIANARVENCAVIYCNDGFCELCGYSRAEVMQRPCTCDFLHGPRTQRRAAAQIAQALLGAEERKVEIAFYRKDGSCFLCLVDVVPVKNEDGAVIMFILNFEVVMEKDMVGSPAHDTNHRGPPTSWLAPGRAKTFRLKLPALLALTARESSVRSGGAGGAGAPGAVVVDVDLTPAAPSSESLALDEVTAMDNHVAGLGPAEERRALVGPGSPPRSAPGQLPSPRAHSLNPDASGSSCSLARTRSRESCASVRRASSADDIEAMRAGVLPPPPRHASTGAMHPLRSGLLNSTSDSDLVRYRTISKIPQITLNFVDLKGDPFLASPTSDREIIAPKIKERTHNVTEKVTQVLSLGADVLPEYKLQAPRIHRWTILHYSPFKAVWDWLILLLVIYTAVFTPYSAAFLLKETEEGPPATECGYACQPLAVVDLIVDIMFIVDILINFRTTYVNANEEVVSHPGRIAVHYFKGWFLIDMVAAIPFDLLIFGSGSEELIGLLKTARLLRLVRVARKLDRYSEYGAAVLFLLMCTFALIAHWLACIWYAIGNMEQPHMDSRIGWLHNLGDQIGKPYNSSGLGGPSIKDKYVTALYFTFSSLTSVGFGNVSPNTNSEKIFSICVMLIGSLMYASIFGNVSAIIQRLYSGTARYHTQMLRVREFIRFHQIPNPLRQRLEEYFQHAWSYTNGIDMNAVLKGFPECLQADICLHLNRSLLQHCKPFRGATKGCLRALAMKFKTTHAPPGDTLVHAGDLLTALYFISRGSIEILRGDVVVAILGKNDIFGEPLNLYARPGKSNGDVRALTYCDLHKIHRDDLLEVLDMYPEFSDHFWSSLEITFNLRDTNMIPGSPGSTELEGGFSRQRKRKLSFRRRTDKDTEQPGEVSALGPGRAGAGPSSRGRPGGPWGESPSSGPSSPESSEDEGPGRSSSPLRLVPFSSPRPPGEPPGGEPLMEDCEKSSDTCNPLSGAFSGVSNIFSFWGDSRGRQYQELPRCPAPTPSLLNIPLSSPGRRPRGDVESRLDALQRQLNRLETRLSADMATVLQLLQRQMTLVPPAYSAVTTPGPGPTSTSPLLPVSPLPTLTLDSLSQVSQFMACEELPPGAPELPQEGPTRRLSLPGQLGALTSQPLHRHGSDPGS
Transient receptor potential cation channel subfamily V member 1 (Homo sapiens), sequence (Q8NER1 whole entry, looked up): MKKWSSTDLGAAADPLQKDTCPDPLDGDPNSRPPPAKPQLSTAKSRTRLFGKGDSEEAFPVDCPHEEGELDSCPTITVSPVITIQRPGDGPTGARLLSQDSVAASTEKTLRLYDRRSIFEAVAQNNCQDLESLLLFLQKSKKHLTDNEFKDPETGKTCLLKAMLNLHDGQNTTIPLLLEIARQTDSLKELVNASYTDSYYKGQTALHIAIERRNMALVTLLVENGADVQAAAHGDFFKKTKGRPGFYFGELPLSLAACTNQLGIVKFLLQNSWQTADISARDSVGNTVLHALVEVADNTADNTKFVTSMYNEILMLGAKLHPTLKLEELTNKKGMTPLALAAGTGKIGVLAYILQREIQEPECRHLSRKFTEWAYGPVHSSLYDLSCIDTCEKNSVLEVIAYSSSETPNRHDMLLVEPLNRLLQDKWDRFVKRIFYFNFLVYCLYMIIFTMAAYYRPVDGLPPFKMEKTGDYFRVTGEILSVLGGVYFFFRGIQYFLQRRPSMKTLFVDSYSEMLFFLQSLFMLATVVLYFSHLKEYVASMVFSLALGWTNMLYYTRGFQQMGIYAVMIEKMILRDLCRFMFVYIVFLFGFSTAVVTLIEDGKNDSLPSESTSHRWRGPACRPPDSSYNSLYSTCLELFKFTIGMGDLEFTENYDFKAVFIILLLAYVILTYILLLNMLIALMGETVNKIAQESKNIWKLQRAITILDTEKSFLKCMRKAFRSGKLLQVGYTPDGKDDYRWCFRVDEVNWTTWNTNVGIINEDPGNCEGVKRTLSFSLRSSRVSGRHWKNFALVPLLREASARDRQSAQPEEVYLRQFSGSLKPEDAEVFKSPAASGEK

C/C=C1\C(=O)CC2C3CCC4=CC(=O)CC[C@]4(C)C3CC[C@]12C (stereo partly drawn)
outcome [1]: inactive | Potency [2]: inactive | Potency [3]: inactive | Potency [4]: inactive | Potency [5]: 11.2 µM (active) | Potency [6]: 14.1 µM (active) | Potency [7]: 10 µM (active) | Potency [8]: 7.08 µM (active) | Potency [9]: 11.2 µM (active) | Potency [10]: inactive | Potency [11]: inactive | Potency [12]: inactive | Potency [13]: inactive | outcome [14]: inactive | outcome [15]: inactive | Potency [16]: inactive | Potency [17]: inactive

CCCCC[C@H](O)/C=C/[C@@H]1[C@H]2C/C(=C/CCCC(=O)O)C[C@H]2C[C@H]1O
Potency [17]: inactive
